Test results: PubChem BioAssay AID1159580 (chemical genetic matrix, 2015)
Out of some 5,500 compounds screened, about 2,000 (36%) were called active. Inconclusive results (about 18%) are left out. Cut-off read from the data, not from the text of the source: active = normalized growth mostly below about 0.91 (no sharp cut-off); inconclusive = no clear call, values can overlap the other calls; inactive = mostly above about 0.92. The list shows a part of the results.

Test: chemical genetic growth profiling, strain panel (AID 1159580);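 note: tested at 20 µM; growth read once vehicle control cultures reached saturation at 30 °C; 1 = growth at the plate median or of vehicle wells; lower values mean less growth of the strain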
Conditions: growth OD

Measured: normalized growth

c1ccc(N=Nc2ccccc2)cc1
inactive: S. cerevisiae deletion strains, locus YJR066W, strain TOR1, active compounds read low 0.95 | S. cerevisiae deletion strains, locus YJR075W, strain HOC1, active compounds read low 0.98 | S. cerevisiae deletion strains, locus YKL009W, strain mrt4, active compounds read low 1 | S. cerevisiae deletion strains, locus YKL068W, active compounds read low 1.02 | S. cerevisiae deletion strains, locus YKL085W, strain MDH1 (second series), active compounds read low 1.01 | S. cerevisiae deletion strains, locus YKL085W, strain MDH1, active compounds read low 1.01 | S. cerevisiae deletion strains, locus YKL160W, strain elf1, active compounds read low 0.996 | S. cerevisiae deletion strains, locus YKL190W, strain CNB1, active compounds read low 0.993 | S. cerevisiae deletion strains, locus YKR001C, strain vps1, active compounds read low 0.979 | S. cerevisiae deletion strains, locus YKR026C, strain gcn3, active compounds read low 0.982 | S. cerevisiae deletion strains, locus YKR091W, strain srl3, active compounds read low 0.987 | S. cerevisiae deletion strains, locus YLL001W, strain dnm1, active compounds read low 0.977 | S. cerevisiae deletion strains, locus YLL026W, active compounds read low 0.986 | S. cerevisiae deletion strains, locus YLL041C, strain sdh2, active compounds read low 0.989 | S. cerevisiae deletion strains, locus YLR027C, strain aat2, active compounds read low 0.983 | S. cerevisiae deletion strains, locus YLR039C, strain RIC1, active compounds read low 0.878 | S. cerevisiae deletion strains, locus YLR058C, strain SHM2, active compounds read low 0.992 | S. cerevisiae deletion strains, locus YLR102C, strain apc9, active compounds read low 1.03 | S. cerevisiae deletion strains, locus YLR113W, strain HOG1, active compounds read low 0.978 | S. cerevisiae deletion strains, locus YLR221C, strain rsa3, active compounds read low 0.984 | S. cerevisiae deletion strains, locus YLR258W, strain gsy2, active compounds read low 0.974 | S. cerevisiae deletion strains, locus YLR262C, strain YPT6 (second series), active compounds read low 0.921 | S. cerevisiae deletion strains, locus YLR262C, strain YPT6, active compounds read low 0.887 | S. cerevisiae deletion strains, locus YLR268W, strain sec22, active compounds read low 0.988 | S. cerevisiae deletion strains, locus YLR320W, strain mms22, active compounds read low 0.993 | S. cerevisiae deletion strains, locus YLR330W, strain CHS5, active compounds read low 1.01 | S. cerevisiae deletion strains, locus YLR342W, strain FKS1 (second series), active compounds read low 0.966 | S. cerevisiae deletion strains, locus YLR342W, strain FKS1, active compounds read low 0.994 | S. cerevisiae deletion strains, locus YLR357W, strain rsc2, active compounds read low 0.97 | S. cerevisiae deletion strains, locus YLR370C, strain arc18, active compounds read low 0.996 | S. cerevisiae deletion strains, locus YLR371W, strain rom2, active compounds read low 1.02 | S. cerevisiae deletion strains, locus YLR384C, strain iki3, active compounds read low 0.973 | S. cerevisiae deletion strains, locus YLR418C, strain cdc73, active compounds read low 1 | S. cerevisiae deletion strains, locus YML016C, strain PPZ1, active compounds read low 1.01 | S. cerevisiae deletion strains, locus YML032C, strain rad52, active compounds read low 1.01 | S. cerevisiae deletion strains, locus YML120C, strain ndi1, active compounds read low 0.976 | S. cerevisiae deletion strains, locus YML124C, strain tub3, active compounds read low 1.03 | S. cerevisiae deletion strains, locus YMR058W, strain fet3, active compounds read low 0.99 | S. cerevisiae deletion strains, locus YMR078C, strain ctf18, active compounds read low 1.01 | S. cerevisiae deletion strains, locus YMR125W, strain sto1, active compounds read low 0.978 | S. cerevisiae deletion strains, locus YMR129W, active compounds read low 0.991 | S. cerevisiae deletion strains, locus YMR205C, strain PFK2, active compounds read low 0.952 | S. cerevisiae deletion strains, locus YMR223W, strain ubp8, active compounds read low 1 | S. cerevisiae deletion strains, locus YMR231W, strain pep5, active compounds read low 0.991 | S. cerevisiae deletion strains, locus YMR263W, strain SAP30, active compounds read low 0.972 | S. cerevisiae deletion strains, locus YMR307W, strain GAS1, active compounds read low 0.945 | S. cerevisiae deletion strains, locus YNL067W, strain RPL9B, active compounds read low 0.975 | S. cerevisiae deletion strains, locus YNL071W, strain lat1, active compounds read low 1 | S. cerevisiae deletion strains, locus YNL183C, strain NPR1, active compounds read low 0.904 | S. cerevisiae deletion strains, locus YNL209W, strain ssb2, active compounds read low 0.991 | S. cerevisiae deletion strains, locus YNL233W, strain BNI4, active compounds read low 0.971 | S. cerevisiae deletion strains, locus YNL248C, strain rpa49, active compounds read low 0.993 | S. cerevisiae deletion strains, locus YNL250W, strain rad50, active compounds read low 1.03 | S. cerevisiae deletion strains, locus YNL271C, strain bni1, active compounds read low 1.03 | S. cerevisiae deletion strains, locus YNL298W, strain CLA4, active compounds read low 1 | S. cerevisiae deletion strains, locus YNL307C, strain MCK1, active compounds read low 1 | S. cerevisiae deletion strains, locus YNL322C, strain KRE1 (second series), active compounds read low 0.974 | S. cerevisiae deletion strains, locus YNR049C, strain mso1, active compounds read low 0.994 | S. cerevisiae deletion strains, locus YNR052C, strain pop2, active compounds read low 1.03 | S. cerevisiae deletion strains, locus YOL006C, strain TOP1, active compounds read low 0.974 | S. cerevisiae deletion strains, locus YOL012C, strain htz1 0.782 | S. cerevisiae deletion strains, locus YOL147C, strain pex11, active compounds read low 1.02 | S. cerevisiae deletion strains, locus YOR001W, strain rrp6, active compounds read low 0.991 | S. cerevisiae deletion strains, locus YOR061W, strain CKA2, active compounds read low 1 | S. cerevisiae deletion strains, locus YOR069W, strain VPS5, active compounds read low 1 | S. cerevisiae deletion strains, locus YOR070C, strain gyp1, active compounds read low 0.985 | S. cerevisiae deletion strains, locus YOR080W, strain dia2, active compounds read low 0.974 | S. cerevisiae deletion strains, locus YOR083W, strain WHI5, active compounds read low 0.989 | S. cerevisiae deletion strains, locus YOR106W, strain vam3, active compounds read low 0.987 | S. cerevisiae deletion strains, locus YOR136W, strain idh2, active compounds read low 1.02 | S. cerevisiae deletion strains, locus YOR144C, strain elg1, active compounds read low 1.02 | S. cerevisiae deletion strains, locus YOR184W, strain ser1, active compounds read low 0.912 | S. cerevisiae deletion strains, locus YOR231W, strain MKK1, active compounds read low 0.944 | S. cerevisiae deletion strains, locus YOR265W, strain rbl2, active compounds read low 0.985 | S. cerevisiae deletion strains, locus YOR270C, strain vph1, active compounds read low 1.11 | S. cerevisiae deletion strains, locus YOR290C, strain snf2, active compounds read low 0.998 | S. cerevisiae deletion strains, locus YOR316C, strain cot1, active compounds read low 1.03 | S. cerevisiae deletion strains, locus YPL051W, strain arl3, active compounds read low 0.987 | S. cerevisiae deletion strains, locus YPL055C, strain LGE1, active compounds read low 0.995 | S. cerevisiae deletion strains, locus YPL078C, strain atp4, active compounds read low 0.979 | S. cerevisiae deletion strains, locus YPL106C, strain sse1, active compounds read low 0.98 | S. cerevisiae deletion strains, locus YPL240C, strain hsp82, active compounds read low 0.986 | S. cerevisiae deletion strains, locus YPL256C, strain CLN2, active compounds read low 0.953 | S. cerevisiae deletion strains, locus YPR119W, strain clb2, active compounds read low 1.03 | S. cerevisiae deletion strains, locus YPR141C, strain kar3, active compounds read low 1.03 | S. cerevisiae deletion strains, locus YPR163C, strain tif3, active compounds read low 1.04 | S. cerevisiae deletion strains, locus YPR167C, strain met16, active compounds read low 1.02 | S. cerevisiae deletion strains, strain wtn01, active compounds read low 1.04 | S. cerevisiae strains, strain wild type, active compounds read low 1
